Only some compounds are listed: those with a hit (about 8.2% of all), similar ones and a draw of the others.
MCF10A rereplic: DNA re-replication induction in MCF 10a cells | MCF 10A DNA re-replication, Hoechst nuclear intensity, 48 h | Potency, µM (doses to about 46.1 µM), for inactives: at the highest dose activity, positive = re-replication, hits mostly activators | 350,000 compounds, 2.9% hits | AID 624296; also: % of control where 0% means no effect; nearly all actives have a fitted effect of over 50% in size
KB-V1 cytotox: kills drug-selected multidrug resistant KB-V1 cells; KB-V1 MDR cells viability, CellTiter-Glo, 72 h; AID 1347076; 400,000 compounds, 3.4% hits; Potency, µM (top dose mostly 46.1 µM), hits mostly cytotoxic; also: % is scaled to controls: 0 for no effect and ±100 for the full control effect; nearly all actives have a fitted effect of over 60% in size
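Drug-selected KB-V1 cells, grown in DMEM lacking phenol red with 10% FBS, receive compound titrations; after three days at 37 degrees C, surviving cell ATP is quantified by CellTiter-Glo luminescence and responses normalized and curve-fitted.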
SW480 rerep: induces DNA re-replication in SW480 colon adenocarcinoma cells | SW480 DNA re-replication, Hoechst DNA content imaging, 48 h | Potency, µM (highest dose often 46.1 µM), without a hit: top-dose re-replication activation, usual class: activators | 340,000 compounds, 1.8% hits; also: % of control where 0% means no effect; nearly all actives have a fitted effect of over 55% in size
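Treated cells incubate 48 hr (37 C, 5% CO2), are stained 40 min with Hoechst, and nuclear fluorescence is enumerated; a rise in nuclei with high DNA signal marks re-replication.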
KB-3-1 cytotox: KB-3-1 parental cell cytotoxicity; KB-3-1 viability, CellTiter-Glo ATP luminescence, 72 h; Potency, µM (doses to about 46.1 µM), hits mostly cytotoxic; 400,000 compounds, 1.4% hits; AID 1347075; also: % is scaled to controls: 0 for no effect and ±100 for the full control effect; nearly all actives have a fitted effect of over 60% in size
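Here the drug-naive KB-3-1 line serves as comparator for MDR sub-line selectivity; cells received compound titrations, 72 h at 37 °C, then CellTiter-Glo readout.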
ELG1 DNA repair: ELG1-dependent DNA repair inhibition | HEK293T ELG1-luciferase reporter, luminescence, 16 h; DNA damage induced by 5-fluorouridine | Potency, µM (doses to about 46.1 µM), for inactives: top-dose activity change, negative = inhibition, usual class: inhibitors | 330,000 compounds, 2.3% hits | AID 504467; also: % is scaled to controls: 0 for no effect and ±100 for the full control effect; nearly all actives have a fitted effect of over 55% in size
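Luminescence from the luciferase reporter, measured 30 min after ONE-Glo reagent at room temperature, was the read-out. Beforehand, 2,000 cells per well were exposed for 16 hr at 37 °C to 5-fluorouridine together with compound or vehicle.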
* marks the source's active call; other numbers are inactive results; i = inactive; ? = inconclusive; . = no result given; ! = not confirmed by another sample; [ ] = remark or other dose. Calls follow the shape of the dose curve; as a rule, active = well fitted curve in the direction sought with a large enough effect; inconclusive = small, poorly fitted or top-dose-only effect, or another doubt; inactive = no such curve, though single readings can be large; an effect the other way counts as inactive or inconclusive. Potency is read from the fitted curve at half-maximal effect.

SMILES	MCF10A rereplic	KB-V1 cytotox	SW480 rerep	KB-3-1 cytotox	ELG1 DNA repair
Cc1cc(C)nc(NC(=O)c2cc(-c3ccc4c(c3)OCO4)nc3ccccc23)c1	0%	?	4%	i	18µM*
Cc1nccn1CC(O)Cn1c2ccccc2c2ccccc21 (stereo unspecified)	21µM*	i	-11%	i	?
COc1ccc2c(c1)C(=O)N1[C@H]3c4cc(OC)ccc4OC[C@@H]3[C@H](c3ccccc3)[C@]1(C)C(=O)N2	?	i	?	i	-22%
COc1cc(OC)c2c(-c3cccc(-c4ccc(OC)c(F)c4)c3)cc(=O)oc2c1	?	i	1.5µM*	0.92µM*	25%
Cc1ccc(C)c(NC(=O)COC(=O)c2cccc3c2C(=O)c2ccccc2C3=O)c1	1%	15µM*	13µM*	?	23µM*
BrC(/C=N/Nc1nc(N2CCOCC2)nc(N2CCOCC2)n1)=C/c1ccccc1	?	i	?	?	12µM*
COc1cccc(C(=O)NNC(=O)C(=O)Nc2cccc(Cl)c2C)c1	8%	i	23µM*	i	21%
Cn1c(=O)c(=O)n(C)c2cc(N3CCCC3)c(NC(=O)c3ccccc3F)cc21	.	i	.	i	.
Cc1nn(C)c(C)c1NC(=O)COc1ccc(Cl)cc1	-1%	i	3%	i	18%
CCN(CC(=O)Nc1cc(Cl)ccc1C)C(=O)c1oc2ccc(OC)cc2c1C	15%	16µM*	-4%	i	0%
Cc1ccccc1Cn1ccc(NC(=O)c2nn(C)cc2[N+](=O)[O-])n1	6.5µM*	?	10µM*	i	?
CCN(CC)S(=O)(=O)c1ccc(C)c(NC(=O)CSc2nc3ccccc3[nH]2)c1	1%	?	.	i	?
COc1cccc(OC)c1C(=O)NC(=O)Oc1c(F)cccc1F	7%	i	0%	i	14%
Cc1ccccc1/C=C\c1nc2ccccc2c(=O)n1Cc1ccccc1	?	?	4%	i	29µM*
O=C(CCl)NC(Cc1ccccc1)c1ccccc1 (stereo unspecified)	?	?	16µM*	?	?
O=C(NCc1ccc(OC(F)(F)F)cc1)c1cccc2c1C(=O)c1ccc(N3CCCC3)cc1S2(=O)=O	10%	i	0%	i	1%
CCOc1ccc(-c2cncc3nccn23)cc1	.	i	.	i	.
COc1ccc(/C=N/NC(=O)c2cccc([N+](=O)[O-])c2)cc1OS(=O)(=O)c1ccc(C)cc1	?	21µM*	?	?	?
CCCCn1c(SCc2ccccc2C#N)nc2c(sc3ccccc32)c1=O	.	i	.	i	.
O=C(COc1ccc2c(-c3ccccc3)cc(=O)oc2c1)NCc1ccccn1	3%	i	-13%	i	-6%
CCOc1ccc(C(=O)Nc2ccc(-c3cc4ccccc4oc3=O)cc2)cc1Br	.	i	.	i	.
O=C(Nc1ccc2oc(Cc3ccc(Cl)cc3)nc2c1)c1cccnc1	?	?	16µM*	i	?
CCn1c(=O)n(CC)c2cc(S(=O)(=O)N3CCc4ccccc43)ccc21	2%	2.3µM*	-5%	?	16µM*
O=C(/C=C/c1ccc2ccccc2n1)c1cc(Cl)ccc1O	12%	i	11%	i	?
CC(=O)n1c(Cl)c(NC(=O)CCl)c2ccccc21	?	i	?	?	26µM*
SMILES	MCF10A rereplic	KB-V1 cytotox	SW480 rerep	KB-3-1 cytotox	ELG1 DNA repair
Nc1c(-c2ccccc2)cnn1-c1cccc(C(F)(F)F)c1	2%	i	-3%	i	?
Cn1nc(NC(=O)C(F)(F)F)c2ncc(-c3ccc(Cl)cc3)nc21	-9%	i	2%	?	?
COc1ccc(-c2cc(C(=O)OCC(=O)N(C)C)c3ccccc3n2)cc1	1%	i	-10%	i	?
COc1cccc(-c2cc(C(=O)NCC3CCCO3)c3ccccc3n2)c1 (stereo unspecified)	14%	12µM*	-48%	i	?
CC(C)C(=O)NC(=S)Nc1c(Cl)ccc2nsnc12	18µM*	i	-12%	i	-7%
CCOc1ccccc1NC(=O)c1nc(S(=O)(=O)Cc2cccc(C)c2)ncc1Cl	?	?	3.3µM*	5.2µM*!	?
Cc1[nH]n(-c2cccc3ccccc23)c(=O)c1C=Nc1ccc2[nH]c(=O)[nH]c2c1	-4%	i	5%	i	12%
Cc1nn(-c2ccccc2)c2sc(C(=O)N3CCc4ccccc4C3)cc12	-4%	18µM*	0%	i	?
C[C@H](CO)N1C[C@H](C)[C@@H](CN(C)S(=O)(=O)c2ccc(F)cc2)OCc2cn(nn2)CCCC1=O	.	i	.	i	.
Fc1ccc(/C=N/NC(=S)Nc2ccc(Cl)cc2Cl)cc1	10%	?	?	5.2µM*	-4%
CCN(C)C1CN(Cc2cn(Cc3cc(C)cc(C)c3)nn2)S(=O)(=O)C1 (stereo unspecified)	.	?	.	i	.
O=C(OCc1ccccc1)c1c(-c2ccccc2)oc2c1C(OCCO)CCC2 (stereo unspecified)	.	i	.	i	.
N#Cc1c(C(F)(F)F)cc(Cc2ccccc2)nc1SCC(=O)NCC(=O)O	1%	i	-3%	i	.
CCOC(=O)c1sc(NC(=O)CSc2n[nH]c(-c3ccccc3)n2)c(C#N)c1C	8.2µM*	?	1%	i	?
CCNC(=O)C1CCCN(C(=O)c2ccc(F)c(Cl)c2)CC1 (stereo unspecified)	.	i	.	i	.
C1=Nc2ccccc2/C1=C/c1c[nH]c2ccccc12	.	i	.	?	.
COc1ccc(OC)c2[nH]c(=O)c(CCNS(=O)(=O)c3ccccc3)cc12	-9%	16µM*	-5%	i	-1%
S=c1[nH]nc(-c2ccco2)n1/N=C/C(Cl)=C/c1ccccc1	7.3µM*	i	?	i	?
CC(C)Oc1ccc(C(=O)Nc2c3c(nn2-c2ccccc2)CS(=O)(=O)C3)cc1	-3%	.	7%	.	-8%
O=C1CCc2cc(NS(=O)(=O)c3ccc(F)cc3)cc3c2N1CCC3	23%	i	-7%	i	17%

Screens deposited in PubChem by National Center for Advancing Translational Sciences (NCATS).
